# Source: PubChem BioAssay (NCATS)
# Records with an inconclusive call do not appear. This is one part of the list. Entries that show only a call come without a potency. Active and inactive are the calls of the source. Unless noted, calls follow the shape of the dose curve; as a rule, active = well fitted curve in the direction sought with a large enough effect; inconclusive = small, poorly fitted or top-dose-only effect, or another doubt; inactive = no such curve, though single readings can be large; an effect the other way counts as inactive or inconclusive.
# Key:
# [1] = target: Tumor susceptibility gene 101 protein (Homo sapiens) (UniProt Q99816); test: qHTS Assay for Iinhibitors of HIV-1 Budding by Blocking the Interaction of PTAP/TSG101: Hit Validation (AID 651600); also: potency is read from the fitted curve at half-maximal effect; nearly all actives have a fitted effect of over 70% in size
# Procedure, shortened: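 Fluorescence polarization binding assay: Tsg101 binding domain (10 uM final) pre-dispensed with compounds, then FITC-labeled PTAP-motif peptide (50 nM final) added; 20 min at r.t. in HEPES pH 7.5 buffer with NaCl, Tween 20, EDTA, TCEP.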
# [2] = target: Cytochrome P450 2D6 (Homo sapiens) (UniProt P10635); test: Cytochrome P450 family 2 subfamily D member 6 (CYP2D6) small molecule antagonists: luciferase biochemical (cell-free) qHTS assay (AID 1645840; active = well fitted curve in the direction sought with a large enough effect in the repeat runs; an effect the other way counts as inactive or inconclusive; also: potency is read from the fitted curve at half-maximal effect; nearly all actives have a fitted effect of over 55% in size)
# Procedure, shortened: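 P450-Glo CYP2D6 system: proluciferin substrate converted by enzyme to luciferin, read by luminescence proportional to activity. Enzyme-substrate mix with compound 10 min at room temperature, then NADPH regeneration 1 h before detection reagent.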
# [3] = target: Cytochrome P450 3A4 (Homo sapiens) (UniProt P08684); test: Cytochrome P450 family 3 subfamily A member 4 (CYP3A4) small molecule antagonists: luciferase qHTS assay (AID 1645841; active = well fitted curve in the direction sought with a large enough effect in the repeat runs; an effect the other way counts as inactive or inconclusive; also: nearly all actives have a fitted effect of over 45% in size)
# Procedure, shortened: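 Luminescent CYP3A4 activity readout: compounds plus enzyme-substrate mix 10 min at room temperature, reaction started with NADPH regenerating system for 1 h, stopped with detection reagent, read after 20 min. Ketoconazole served as control.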
# [4] = target: Rap guanine nucleotide exchange factor 3 (Homo sapiens) (UniProt O95398); test: Counterscreen qHTS for agonist of cAMP-regulated guanine nucleotide exchange factor 3 (EPAC1) (AID 1645889); also: potency is read from the fitted curve at half-maximal effect; nearly all actives have a fitted effect of over 40% in size
# Procedure, shortened: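 Rap1B-BODIPY-GDP 250 nM + GDP 50 uM; cpds 7-pt, final 9.74 nM–152 uM (activator mode) or from 7.32 nM upwards (inhibitor mode); RT; FI 480/540 nm at 5 and 30 min, then ± cAMP, reread.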
# [5] = target: Cytochrome P450 2C19 (Homo sapiens) (UniProt P33261); test: qHTS for inhibitors of CYP2C19 against the NCATS DSHEA and TCM libraries (AID 1919974);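 also: luminescence from luciferin released by CYP2C19 oxidation of a pro-luciferin substrate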
# Procedure, shortened: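 Concentration-response screening with isoform-matched pro-luciferin substrates. The CYP reaction was initiated by NADPH regenerating solution and ran 30-45 min in darkness at room temperature.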
# [6] = target: Nuclear receptor subfamily 1 group I member 2 (Homo sapiens) (UniProt O75469); test: Dual reporter qHTS for agonist of Pregnane X Receptor (hPXR) against the NCATS DSHEA and TCM libraries: Luminescence readout (AID 1920059)
# Procedure, shortened: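 Luminescent PXR reporter read (ONE-Glo) after a CellTiter-Fluor viability read, following 24 h, 37C treatment of HepG2 cells stably carrying hPXR-Luc.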
# [7] = qHTS Assay for Identification of Small Molecule Antagonists for Thrombopoietin (TPO) Signaling Pathway (AID 918); settings: TPO-dependent cell signaling reporter, antagonist mode; also: potency is read from the fitted curve at half-maximal effect; nearly all actives have a fitted effect of over 60% in size
# Procedure, shortened: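 Inhibitors of TPO signaling are sought by stimulating IL-3-starved murine Ba/F3 cells (human TPO receptor, Glycoprotein IIb-driven luciferase) with TPO at its EC50 of 26 pM alongside compound. After 24 hrs at 37 C, reporter luminescence is measured.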
# [8] = Counterscreen for APE1 Inhibitors: Fluorescent Dye Displacement Assay (AID 2564);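 also: loss of thiazole orange fluorescence as the dye is displaced from duplex DNA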
# Procedure, shortened: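 Signal: ThO fluorescence (ex 480 nm/em 540 nm) on binding 50 nM dsDNA; displacement by test compound reduces it. Conditions: 250 nM dye, 50 mM Tris-HCl pH7.5, 2 mM MgCl2, 50mM NaCl, 0.01% Tween-20.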
# [9] = target: Endonuclease 4 (Escherichia coli (strain K12)) (UniProt P0A6C1); test: Counterscreen for APE1 Inhibitors: qHTS Assay for Inhibitors of Endonuclease IV (AID 2565)
# Procedure, shortened: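 Incision of a double-stranded 50 nM TAMRA/BHQ-2 abasic substrate was followed kinetically (525/598 nm, reads every 60 s) after 15 min enzyme–compound preincubation with 2 nM EndoIV in pH 7.5 Tris buffer with MgCl2, DTT and Tween-20; concentration-response format.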
# [10] = target: DNA repair nuclease/redox regulator APEX1 (Homo sapiens) (UniProt P27695); test: Confirmation qHTS Assay for Inhibitors of the Human Apurinic/apyrimidinic Endonuclease 1 (APE1) (AID 2572);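 also: fluorescence gain from purified APE1 cutting a TAMRA/BHQ-2 THF abasic duplex; nearly all actives have a fitted effect of over 30% in size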
# Procedure, shortened: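 Double-stranded THF abasic-site substrate (50 nM final), 5'-TAMRA/3'-BHQ-2; APE1 incision raises fluorescence. Enzyme preincubated with compound 15 min at room temperature before substrate; kinetic read Ex 525/Em 598 nm, signal difference between third and first reads.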
# [11] = target: DNA repair nuclease/redox regulator APEX1 (Homo sapiens) (UniProt P27695); test: qHTS FP-Based Assay for Inhibitors of the Human Apurinic/apyrimidinic Endonuclease 1 (APE1) (AID 2573)
# Excerpt: The apurinic/apyrimidinic endonuclease APE1 is the primary mammalian enzyme responsible for the removal of abasic (or AP) sites in DNA and functions centrally in the base excision DNA repair (BER) pathway. […] Thus, targeting APE1 could improve the efficacy of current treatment paradigms by promoting selective sensitization or protection of diseased and normal cells, respectively.
# In order to gain insight into the mode of action of confirmed APE1 inhibitors, we implemented a miniaturized fluorescence polarization assay designed to report on compounds which competitively displace ds-DNA substrate. The fluorescence polarization assay has been implemented in 384- and 1536-well format for binding of TAMRA-labeled double-stranded DNA probe not containing a quencher. The binding of protein to DNA is inhibited by ATA, a general inhibitor of APE1 activity.
# See also related primary fluorogenic assay (AID 2517). […]
# Three uL of enzyme were dispensed to 1536-well Greiner black solid bottom plates. […] The plates were immediately transferred into ViewLux High-throughput CCD imager (Perkin-Elmer) in order to measure the reaction progress in kinetic mode (three reads every 60 seconds) using 525 nm excitation and 598 nm emission fluorescence protocol. The fluorescence intensity difference between the third and the first time points was used to compute reaction progress.
# DNA repair nuclease/redox regulator APEX1 (Homo sapiens), sequence (P27695 whole entry, looked up): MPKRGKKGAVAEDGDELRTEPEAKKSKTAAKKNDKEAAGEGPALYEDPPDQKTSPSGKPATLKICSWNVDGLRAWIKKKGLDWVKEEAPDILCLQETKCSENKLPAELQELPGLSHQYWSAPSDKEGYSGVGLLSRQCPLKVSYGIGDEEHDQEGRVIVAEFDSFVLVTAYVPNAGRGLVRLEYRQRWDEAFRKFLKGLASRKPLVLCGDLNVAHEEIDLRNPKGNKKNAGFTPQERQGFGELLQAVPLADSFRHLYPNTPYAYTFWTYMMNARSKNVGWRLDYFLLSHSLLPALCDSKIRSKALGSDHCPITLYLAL
# Cytochrome P450 2C19 (Homo sapiens), sequence (P33261 whole entry, looked up, canonical isoform): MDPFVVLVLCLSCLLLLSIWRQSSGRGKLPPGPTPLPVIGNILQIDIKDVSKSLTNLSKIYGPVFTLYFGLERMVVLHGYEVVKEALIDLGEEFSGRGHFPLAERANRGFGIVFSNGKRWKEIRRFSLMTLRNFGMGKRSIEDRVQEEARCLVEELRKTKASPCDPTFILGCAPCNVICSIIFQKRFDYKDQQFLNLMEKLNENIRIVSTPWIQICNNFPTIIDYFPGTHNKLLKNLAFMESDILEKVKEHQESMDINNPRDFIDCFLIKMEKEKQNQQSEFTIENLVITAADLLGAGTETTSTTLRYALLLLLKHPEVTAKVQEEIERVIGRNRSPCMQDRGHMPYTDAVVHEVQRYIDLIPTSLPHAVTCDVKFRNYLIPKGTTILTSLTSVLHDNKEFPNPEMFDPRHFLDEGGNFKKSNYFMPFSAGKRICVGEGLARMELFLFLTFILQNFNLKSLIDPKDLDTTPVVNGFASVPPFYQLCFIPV
# Cytochrome P450 3A4 (Homo sapiens), sequence (P08684 whole entry, looked up): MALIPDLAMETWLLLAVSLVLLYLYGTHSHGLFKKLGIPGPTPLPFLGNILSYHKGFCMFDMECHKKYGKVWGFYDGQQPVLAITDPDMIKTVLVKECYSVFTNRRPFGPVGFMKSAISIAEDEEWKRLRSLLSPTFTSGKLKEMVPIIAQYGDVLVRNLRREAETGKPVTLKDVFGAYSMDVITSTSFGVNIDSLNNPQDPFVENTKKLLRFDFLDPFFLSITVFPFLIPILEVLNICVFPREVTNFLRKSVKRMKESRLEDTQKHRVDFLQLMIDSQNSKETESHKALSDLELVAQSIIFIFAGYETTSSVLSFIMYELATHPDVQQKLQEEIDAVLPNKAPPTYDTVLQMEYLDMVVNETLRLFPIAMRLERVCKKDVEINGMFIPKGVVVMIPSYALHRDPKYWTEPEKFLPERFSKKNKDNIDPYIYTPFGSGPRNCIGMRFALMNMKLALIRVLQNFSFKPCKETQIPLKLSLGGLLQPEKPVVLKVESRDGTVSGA
# Nuclear receptor subfamily 1 group I member 2 (Homo sapiens), sequence (O75469 whole entry, looked up): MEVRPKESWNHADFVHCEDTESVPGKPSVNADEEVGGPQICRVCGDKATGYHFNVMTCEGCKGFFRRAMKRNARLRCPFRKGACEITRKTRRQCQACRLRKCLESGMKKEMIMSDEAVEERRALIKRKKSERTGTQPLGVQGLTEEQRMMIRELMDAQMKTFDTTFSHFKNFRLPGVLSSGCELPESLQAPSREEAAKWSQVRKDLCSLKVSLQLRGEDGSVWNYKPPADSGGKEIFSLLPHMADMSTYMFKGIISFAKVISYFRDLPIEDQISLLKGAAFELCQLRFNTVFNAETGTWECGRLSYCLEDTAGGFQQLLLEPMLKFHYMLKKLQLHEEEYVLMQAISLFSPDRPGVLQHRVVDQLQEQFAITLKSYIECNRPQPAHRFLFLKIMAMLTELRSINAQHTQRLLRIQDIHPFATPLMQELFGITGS
# Cytochrome P450 2D6 (Homo sapiens), sequence (P10635 whole entry, looked up): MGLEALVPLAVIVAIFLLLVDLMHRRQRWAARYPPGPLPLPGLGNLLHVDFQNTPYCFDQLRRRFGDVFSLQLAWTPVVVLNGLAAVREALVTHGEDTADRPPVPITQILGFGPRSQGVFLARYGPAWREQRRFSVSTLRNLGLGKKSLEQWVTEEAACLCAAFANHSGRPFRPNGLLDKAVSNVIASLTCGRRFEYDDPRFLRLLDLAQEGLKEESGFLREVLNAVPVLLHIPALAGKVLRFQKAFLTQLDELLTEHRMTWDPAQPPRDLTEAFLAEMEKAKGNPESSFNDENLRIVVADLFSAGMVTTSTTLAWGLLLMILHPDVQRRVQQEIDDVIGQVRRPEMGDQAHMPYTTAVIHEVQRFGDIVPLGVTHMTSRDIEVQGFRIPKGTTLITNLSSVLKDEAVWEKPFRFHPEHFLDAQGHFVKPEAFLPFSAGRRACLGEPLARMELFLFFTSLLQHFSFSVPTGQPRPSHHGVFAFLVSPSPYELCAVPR
# Tumor susceptibility gene 101 protein (Homo sapiens), sequence (Q99816 whole entry, looked up, the tested form may be a part): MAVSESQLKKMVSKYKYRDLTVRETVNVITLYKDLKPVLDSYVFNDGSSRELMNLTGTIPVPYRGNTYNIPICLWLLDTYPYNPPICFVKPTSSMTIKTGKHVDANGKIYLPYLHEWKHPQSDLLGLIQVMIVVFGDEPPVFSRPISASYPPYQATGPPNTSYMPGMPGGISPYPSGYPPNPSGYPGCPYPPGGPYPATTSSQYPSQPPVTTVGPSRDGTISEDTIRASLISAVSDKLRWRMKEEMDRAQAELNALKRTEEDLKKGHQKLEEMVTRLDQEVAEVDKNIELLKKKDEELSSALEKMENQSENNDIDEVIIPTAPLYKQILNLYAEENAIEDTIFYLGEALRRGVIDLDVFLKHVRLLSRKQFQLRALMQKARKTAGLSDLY
smiles,measurement,setting,value
CC1=NCCc2c1[nH]c1cc(O)ccc21,Potency,[1],3.26 µM (active)
same,Potency,[2],12 µM (active)
same,outcome,[3],inactive
same,Potency,[4],12.6 µM (active)
C=CCc1ccc2c(c1)OCO2,Potency,[5],inactive
same,Potency,[6],inactive
NCC#Cc1ccccc1,Potency,[7],6.31 µM (active)
CCNC[C@H](O)c1cccc(O)c1,outcome,[8],inactive
same,outcome,[9],inactive
same,outcome,[10],inactive
same,outcome,[11],inactive
